Screening data (PubChem)
The full list was thinned out, with hits kept by preference.
ERp5 block – inhibitors of ERp5-driven insulin aggregation, primary screen, biochemical, turbidity, absorbance 650 nm, single point; actives 0.05% (n = 350,000); inhibition, % at 9.99 µM; Protein disulfide-isomerase A6 (Homo sapiens), Q15084; AID 651711, 2012; 90 min;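 active = mean replicate inhibition above about 25%, with every replicate also reaching it, limit read from the data, passing the limit was not always enough; inconclusive = only one of those two criteria met; inactive = neither criterion met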
Target sequence (Q15084 whole entry, looked up): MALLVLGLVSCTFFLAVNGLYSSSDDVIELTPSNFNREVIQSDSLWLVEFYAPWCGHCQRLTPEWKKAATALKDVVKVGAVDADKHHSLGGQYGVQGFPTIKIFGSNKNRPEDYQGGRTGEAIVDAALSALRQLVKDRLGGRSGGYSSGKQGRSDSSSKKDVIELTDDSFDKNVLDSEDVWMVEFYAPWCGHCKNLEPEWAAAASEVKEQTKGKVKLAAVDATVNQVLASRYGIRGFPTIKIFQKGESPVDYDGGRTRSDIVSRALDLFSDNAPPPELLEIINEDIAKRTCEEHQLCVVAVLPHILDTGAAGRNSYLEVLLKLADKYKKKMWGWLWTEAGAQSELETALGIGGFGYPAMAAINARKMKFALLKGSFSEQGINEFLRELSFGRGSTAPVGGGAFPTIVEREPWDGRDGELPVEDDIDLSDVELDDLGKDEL
PDI inh – inhibitors of human PDI, primary screen, biochemical, turbidity, single point, plate reader; Protein disulfide-isomerase (Homo sapiens), P07237; PDI insulin aggregation turbidity, A650, 90 min; inhibition, % at 10 µM; actives 0.052% (n = 350,000); AID 588391, 2011;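 active = mean inhibition across replicates of 30% or more, whatever share of single replicates reach that level; inconclusive = mean inhibition below 30% while every single replicate reaches 30%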
ARNT TACC3 PPI – disruptors of ARNT/TACC3 protein interaction, primary screen, biochemical, AlphaScreen, single concentration | actives 0.66% (n = 390,000) | inhibition, % at 9.99 µM | Transforming acidic coiled-coil-containing protein 3 (Homo sapiens), Q9Y6A5 | AlphaScreen His-ARNT PAS-B/GST-TACC3 binding, luminescence; TACC3 fragment carries E629A point mutation;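 active = mean inhibition of replicates at least 50% and at least half of replicates each reaching 50%; inconclusive = half or more replicates reach 50% but mean below 50%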;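 note: 0% = complete ARNT plus TACC3 wells and 100% = ARNT alone without TACC3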
PglD inh – C. jejuni PglD acetyltransferase inhibitors, primary screen, biochemical, DTNB colorimetric, single point | AID 602405, 2012 | actives 0.098% (n = 360,000) | purified PglD enzyme, DTNB colorimetric CoA detection | UDP-N-acetylbacillosamine N-acetyltransferase PglD (Campylobacter jejuni) | inhibition, % at 12.5 µM; in the data active = inhibition above about 16%, passing the limit was not always enough; inconclusive = no clear call, values can overlap the other calls
NRP1-CendR mod – modulators of CendR peptide binding to NRP-1, primary screen, biochemical, fluorescence polarization, uHTS | FAM-RPARPAR peptide binding to NRP-1 | inhibition, % at 25 µM | actives 0.85% (n = 360,000);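 active = inhibition or corrected inhibition above about 18%, plus a signal ratio from 0.5 to 1.5, limit read from the data, passing the limit was not always enough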
ALR H2O2 inh – inhibitors of human ALR sulfhydryl oxidase, primary screen, biochemical, H2O2 detection, HRP-luminol luminescence, single point. purified ALR, DTT oxidation. AID 485317, 2010. actives 3.8% (n = 290,000). FAD-linked sulfhydryl oxidase ALR (Homo sapiens), P55789. inhibition, % (no concentration beside the values);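 active = mean replicate inhibition above about 79%, with every replicate also reaching it, limit read from the data; inconclusive = only one of the two criteria met; inactive = mean below limit and not every replicate reaching it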
* hit, by the source's call; ? = inconclusive; . = no result given.

SMILES	ERp5 block	PDI inh	ARNT TACC3 PPI	PglD inh	NRP1-CendR mod	ALR H2O2 inh
CN1CCN(CCCNC(=O)c2ccc3c(c2)N(Cc2ccc(F)cc2)CCS3)CC1	-10	-3	8	-2	7	99*
CC(=NNC(=S)Nc1cccc(Cl)c1)c1ccccn1	4	1	60*	.	8	.
CN(C)S(=O)(=O)n1cc(/C=C(\NC(=O)c2ccccc2)C(=O)NCCCN2CCOCC2)c2ccccc21	1	-1	-5	.	-5	1
CN(C)C(=O)C[C@@H]1CC[C@H](NC(=O)C2CC2)[C@@H](CO)O1	-3	.	-9	8	.	.
C=CC(=O)Nc1ccc(Nc2nc(NC3CCC(N(C)C)CC3)nc3c2ncn3C(C)C)cc1 (stereo unspecified)	.	-4	9	0	27*	-5
COc1ccc(/C=N/NC(=O)C2C3CCCCC32C)cc1OC (stereo unspecified)	5	-5	0	.	1	-4
COc1cccc(NC(=O)CCC(=O)Nc2cc(OC)c(NC(=O)c3cccs3)cc2OC)c1	-1	18	50*	-4	0	.
Cc1c(C)c(C)c(C(=O)CCc2cccc(NC(=O)CCC(=O)O)c2)c(C)c1C	2	2	-3	-2	-7	95*
Cc1ccc(NC2CCCN(C(=O)CSc3ccccn3)C2)cc1C (stereo unspecified)	4	-10	7	-2	-1	99*
O=S1(=O)c2ccccc2N=NN1Cc1cc(Cl)cc(Cl)c1	.	.	.	.	.	99*
COc1ccc(Br)cc1-c1nc(CCl)cs1	-2	-1	-3	.	-8	95*
CC(C)(C)c1ccc(OCC(=O)NNC(=S)NC(=O)c2ccccc2[N+](=O)[O-])c(Br)c1	-4	-14	10	.	-18	92*
C[C@H](CO)N1C[C@H](C)[C@@H](CN(C)Cc2ccc3c(c2)OCO3)Oc2ccc(NS(=O)(=O)c3cn(C)cn3)cc2CC1=O	.	.	3	-5	.	.
CNc1cccc(-c2cc(OC)c(OC)c(OC)c2)n1	-1	20	.	-2	0	.
O=C(NCC1CCCCC1)[C@@H]1[C@@H](CO)[C@@H]2Cn3c(cccc3=O)[C@H]1N2C(=O)c1cccnc1	0	.	-2	-1	.	.
c1cc2c(cc1CNc1ccc(N3CCOCC3)cc1)OCO2	7	3	10	-4	1	98*
CCN1CCCc2cc(CN(CCN3CCOCC3)C(=S)Nc3ccc(C)cc3)ccc21	4	0	12	-2	-12	99*
COc1cc(/C=C(\C#N)C(=O)NCCc2ccccc2)cc(OC)c1O	-6	2	-3	.	-149	17
CCC(=O)N(C)C[C@@H]1Oc2cc(C#CC(C)(C)O)ccc2S(=O)(=O)N([C@H](C)CO)C[C@@H]1C	6	.	-1	-3	.	.
CC1SCC(=O)N(CC(=O)NCc2ccccc2)C1=O (stereo unspecified)	-7	9	-1	-3	14	-11
C[C@H]1CN([C@@H](C)CO)C(=O)c2cc(NS(C)(=O)=O)ccc2O[C@@H]1CN(C)Cc1ccc(Cl)c(Cl)c1	1	.	-1	-2	.	.
CCOC(=O)N1CCN(C(=O)c2ccc(CS(=O)Cc3ccccc3Cl)o2)CC1 (stereo unspecified)	-2	-1	1	-1	8	?
Cc1n[nH]c(=S)n1/N=C/c1ccccc1	.	-18	-7	4	6	97*
C=CCN=c1scc(-c2ccco2)n1/N=C/c1ccc(O)c(O)c1O	1	-2	49*	.	-45	99*
CC(C)NC(=O)N(C)C[C@@H]1OCCCC[C@@H](C)Oc2ccc(NC(=O)C3CCCCC3)cc2C(=O)N([C@@H](C)CO)C[C@@H]1C	3	.	2	2	.	.
SMILES	ERp5 block	PDI inh	ARNT TACC3 PPI	PglD inh	NRP1-CendR mod	ALR H2O2 inh
CN(Cc1ccccc1)C(=O)c1nc[nH]c1C(=O)N1CCN(C(=O)OC(C)(C)C)CC1	3	-8	-2	0	37*	7
CCC(=O)N[C@@H]1C=C[C@@H](CC(=O)NCc2cc(F)cc(F)c2)O[C@@H]1CO	14	.	.	2	.	.
CC(C)c1nnc(NC(=O)c2nc(S(=O)(=O)Cc3ccccc3)ncc2Cl)s1	-3	0	1	5	-2	98*
CCOC(=O)CCS(=O)(=O)c1nc(-c2ccccc2)cc(C(F)(F)F)n1	.	3	0	0	5	87*
C[C@H]1CCCCO[C@H](CN(C)CC2CC2)[C@@H](C)CN([C@@H](C)CO)C(=O)c2cc(NC(=O)c3ccncc3)ccc2O1	6	.	-2	1	.	.
COc1ccc(Cc2c(O)nc(SCC(=O)NC(C)(C)C)[nH]c2=O)cc1	0	1	-8	.	-3	84*
COc1cccc(-c2n[nH]c(=S)n2Cc2ccco2)c1OC	-14	-6	1	-4	-7	87*
C[C@@H]1CN([C@H](C)CO)C(=O)c2cccc(NS(=O)(=O)c3ccc(F)cc3)c2O[C@H]1CN(C)S(=O)(=O)c1ccc(Cl)cc1	5	.	-2	-1	.	.
CCC(=O)Nc1ccc2c(c1)OC[C@@H](C)N(C(=O)c1ccc(F)cc1)C[C@@H](C)[C@@H](OC)CN(C)C2=O	8	.	2	5	.	.
CC/C(=C(/CC)c1ccc(O)cc1)c1ccc(O)cc1	5	15	-2	-3	4	99*
O=C(c1ccc(F)cc1)N1CCN(c2ncccn2)CC1	.	-3	30	3	10	16
COc1ccc(-c2cn(CC[C@@H]3CC[C@@H](N)[C@H](CO)O3)nn2)cc1	0	.	5	-3	.	.
Cc1noc(C)c1NC(=O)N(C)C[C@H]1Oc2ccc(NC(=O)NC(C)C)cc2CC(=O)N([C@H](C)CO)C[C@H]1C	-1	.	1	5	.	.
Cc1cc(C)n2cc(CSc3nc4ccccc4s3)nc2n1	.	8	0	.	-8	.
COc1cccc(NC2=C(NCCO)C(=O)c3ccccc3C2=O)c1	1	-7	47*	0	14	87*
CSC1=NCCN1C(=O)c1ccc2c(c1)OCO2	.	-4	-2	3	-3	-1
CC(C)c1ccc(/C=C/C(=O)O)cc1	2	-8	-4	0	-1	8
Cc1ccc(S(=O)(=O)N(C)C[C@@H]2Oc3ccc(NC(=O)Cc4ccccc4)cc3C(=O)N([C@H](C)CO)C[C@@H]2C)cc1	1	.	0	2	.	.
CC(OC(=O)CCN=C1NS(=O)(=O)c2ccccc21)C(=O)Nc1ccc(N(C)C)cc1 (stereo unspecified)	-10	0	-14	-2	14	99*
O=C(COc1ccc(Nc2ccccc2)cc1)Nc1ccncc1	-1	-11	14	2	-5	90*
Cc1cccc(NC(=S)NNC(=O)c2cccc([N+](=O)[O-])c2)c1	2	-2	2	11	-4	68
